Data published in PubChem BioAssay (NCATS).
Results filed as inconclusive are left out. Unless noted, the call rests on the fitted dose curve; in most records, active means well fitted curve in either direction with a large enough effect (not every such curve was filed as active); inconclusive means small, poorly fitted or top-dose-only effect, or another doubt; inactive means flat fitted curve, though single readings scatter.

Experiments:
[1] = AP1 Signaling Pathway (AID 357); conditions: ME-180 AP-1-bla reporter, EGF-induced, beta-lactamase ratio, 5 h; at 17.2 µM (top of the series) unless noted;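 further: ME-180 reporter cells stimulated with EGF at its EC50 level; on the % scale 0 is the no-effect control and ±100 the full control effect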
Outline: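 Read-out was the 460nm/530nm emission ratio (excitation 405nm) after CCF4 loading for 2.5 hours at room temperature. Cells carried an AP-1-driven beta-lactamase reporter, were stimulated with EC50 EGF plus compound for 5 hours, and AC50 values came from titrations.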

[2] = NFAT Signaling Pathway (AID 444); conditions: Jurkat NFAT-bla M1, carbachol, beta-lactamase ratio, 5 h; at 17.2 µM (top of the series) unless noted;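 further: carbachol stimulus at about its EC50 of 1 µM final; on the % scale 0 is the no-effect control and ±100 the full control effect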
Outline: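 Jurkat cells with NFAT-driven β-lactamase reporter and co-expressed M1 receptor, stimulated with carbachol (final 1 uM, ~EC50), compound titration, 5 h at 37 °C. CCF4 loaded 1 h at RT; 460/530 nm ratio gave %activity and AC50.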

[3] = Stat Signaling Pathway (AID 446); conditions: ME-180 SIE beta-lactamase reporter, IL-6 stimulated, 5 h; at 17.2 µM (top of the series) unless noted;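 further: ME-180 cervical cancer cells given 40 pM IL-6 alongside compound; SIE-controlled beta-lactamase reporter measured as 460/530 nm FRET emission ratio; on the % scale 0 is the no-effect control and ±100 the full control effect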
Outline: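 Reporter line: ME-180 cervical carcinoma, SIE-beta-lactamase. Treatment: compound with 40 pM IL-6, 5 hrs, 37 C, in low-serum OPTI-MEM with 10 mM HEPES pH 7.3. Detection: 460/530 nm fluorescence.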

[4] = target: Glucocorticoid receptor (Homo sapiens) (UniProt P04150); assay: GR-GFP Redistribution (AID 450;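 active means compounds whose dose series gives a full or clear partial fitted curve of increased nuclear translocation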; further: potency means the concentration at half of the fitted maximal effect)
Chain of Glucocorticoid receptor (Homo sapiens) (P04150 whole entry, looked up): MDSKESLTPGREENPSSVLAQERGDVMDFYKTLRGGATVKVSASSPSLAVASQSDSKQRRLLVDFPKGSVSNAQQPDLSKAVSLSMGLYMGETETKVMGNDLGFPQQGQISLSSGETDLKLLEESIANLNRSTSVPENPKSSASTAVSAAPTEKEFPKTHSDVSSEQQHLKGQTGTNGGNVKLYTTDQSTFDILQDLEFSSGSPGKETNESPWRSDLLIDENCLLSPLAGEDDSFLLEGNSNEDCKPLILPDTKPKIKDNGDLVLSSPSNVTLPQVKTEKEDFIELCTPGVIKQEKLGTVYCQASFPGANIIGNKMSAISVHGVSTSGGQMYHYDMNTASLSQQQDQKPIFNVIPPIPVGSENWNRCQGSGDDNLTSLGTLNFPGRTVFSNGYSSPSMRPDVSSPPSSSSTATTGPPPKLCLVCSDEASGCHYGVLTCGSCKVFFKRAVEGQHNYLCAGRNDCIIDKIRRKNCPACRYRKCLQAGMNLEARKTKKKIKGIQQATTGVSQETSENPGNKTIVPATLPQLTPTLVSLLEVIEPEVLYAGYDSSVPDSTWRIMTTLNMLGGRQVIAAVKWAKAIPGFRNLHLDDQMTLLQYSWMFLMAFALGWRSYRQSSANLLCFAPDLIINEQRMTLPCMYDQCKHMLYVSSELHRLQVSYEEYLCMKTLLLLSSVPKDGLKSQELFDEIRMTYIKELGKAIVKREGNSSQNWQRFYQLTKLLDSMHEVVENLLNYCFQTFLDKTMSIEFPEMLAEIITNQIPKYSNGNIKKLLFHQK

COc1ccc(C2=CC(c3cccc(OC)c3)n3nnnc3N2)cc1 (stereo not drawn)
inactive: activity change, negative = inhibition [1] -24.4% | activity change, negative = inhibition [2] 1.4% | activity, negative = inhibition [3] -2.84% | Potency [4] > 20.6 µM

CSc1nnc(N(CCC#N)CCC#N)s1
inactive: activity change, negative = inhibition [1] 2.14% | activity change, negative = inhibition [2] 21.3% | activity, negative = inhibition [3] 2.15% | Potency [4] > 20.6 µM

C=CCNc1nc(N2CCOCC2)c(C#N)c2c1CN(C)CC2
inactive: activity change, negative = inhibition [1] 4.63% | activity change, negative = inhibition [2] -4.25% | activity, negative = inhibition [3] 2.07% | Potency [4] > 20.6 µM

COc1cc(C)nc(Oc2ccc(=O)n(C)n2)n1
inactive: activity change, negative = inhibition [1] 8.82% | activity change, negative = inhibition [2] -8.27% | activity, negative = inhibition [3] 1.84% | Potency [4] > 20.6 µM

CCc1nc(NCC(C)C)c(C#N)c2c1COC(C)(C)C2
inactive: activity change, negative = inhibition [1] -11.6% | activity change, negative = inhibition [2] -0.964% | activity, negative = inhibition [3] 1.74% | Potency [4] > 20.6 µM

Cc1nnc2n(-c3ccccc3)c(=O)c3c4c(sc3n12)COC(C(C)C)C4 (stereo not drawn)
inactive: activity change, negative = inhibition [1] -3.43% | activity change, negative = inhibition [2] -28.2% | activity, negative = inhibition [3] 4.52% | Potency [4] > 20.6 µM

Cc1nnc(N2CCOCC2)c2ccccc12
inactive: activity change, negative = inhibition [1] 5.51% | activity change, negative = inhibition [2] 6.76% | activity, negative = inhibition [3] 5.08% | Potency [4] > 20.6 µM

Nc1nnnn1/N=C/c1cccs1
inactive: activity change, negative = inhibition [1] 7.92% | activity change, negative = inhibition [2] -9.98% | activity, negative = inhibition [3] 2.51% | Potency [4] > 20.6 µM

CCOc1cccc(-c2nnc3sc(-c4cccs4)nn23)c1
inactive: activity change, negative = inhibition [1] -12.6% | activity change, negative = inhibition [2] -10.8% | activity, negative = inhibition [3] 5.52% | Potency [4] > 20.6 µM

O=C1[C@@H]2[C@H](C(=O)N1n1cnnc1)[C@H]1C=C[C@@H]2C1
inactive: activity change, negative = inhibition [1] -2.82% | activity change, negative = inhibition [2] 1.6% | activity, negative = inhibition [3] 3.44% | Potency [4] > 20.6 µM

CC(=O)NCCCCCCNC(C)=O
inactive: activity change, negative = inhibition [1] 10.3% | activity change, negative = inhibition [2] -0.404% | activity, negative = inhibition [3] 2.41% | Potency [4] > 20.6 µM

CN1C(=O)c2c(sc3c2CCCC3)NC1c1ccccc1O (stereo not drawn)
inactive: activity change, negative = inhibition [1] -12.2% | activity change, negative = inhibition [2] -10.9% | activity, negative = inhibition [3] -25.9% | Potency [4] > 20.6 µM

CCN(CC)CCCN1C(=O)C(=O)/C(=C(/O)c2ccc(Cl)cc2)C1c1ccccn1 (stereo not drawn)
inactive: activity change, negative = inhibition [1] -3.4% | activity change, negative = inhibition [2] 5.22% | activity, negative = inhibition [3] -0.716% | Potency [4] > 20.6 µM

O=c1oc2c(CN3CCCCC3)c(O)ccc2c2c1CCCCC2
inactive: activity change, negative = inhibition [1] 2.02% | activity change, negative = inhibition [2] -25.5% | activity, negative = inhibition [3] 9.48% | Potency [4] > 20.6 µM

O=C1C2ON(c3ccccc3)C(c3cccnc3)C2C(=O)N1c1ccccc1 (stereo not drawn)
inactive: activity change, negative = inhibition [1] -5.35% | activity change, negative = inhibition [2] -5.72% | activity, negative = inhibition [3] 1.24% | Potency [4] > 20.6 µM

COc1cccc(C2/C(=C(\O)c3ccc4c(c3)OCCO4)C(=O)C(=O)N2CCN(C)C)c1 (stereo not drawn)
inactive: activity change, negative = inhibition [1] -3.08% | activity change, negative = inhibition [2] 2.4% | activity, negative = inhibition [3] 9.63% | Potency [4] > 20.6 µM

CCCC(=O)N1CCc2[nH]c3ccccc3c2C1
inactive: activity change, negative = inhibition [1] -13% | activity change, negative = inhibition [2] 13.8% | activity, negative = inhibition [3] -6.04% | Potency [4] > 20.6 µM

CCC(c1c(C)n(C)n(-c2ccccc2)c1=O)c1c(C)n(C)n(-c2ccccc2)c1=O
inactive: activity change, negative = inhibition [1] 6.29% | activity change, negative = inhibition [2] 9.43% | activity, negative = inhibition [3] 10.1% | Potency [4] > 20.6 µM

CC(=O)N[C@H]1C[C@@H]1c1ccccc1
inactive: activity change, negative = inhibition [1] 5.08% | activity change, negative = inhibition [2] -8.6% | activity, negative = inhibition [3] 12.8% | Potency [4] > 20.6 µM

O=C(O)CCSc1ccc2ccccc2n1
inactive: activity change, negative = inhibition [1] 14.9% | activity change, negative = inhibition [2] 11.5% | activity, negative = inhibition [3] 0.928% | Potency [4] > 20.6 µM

CC(=O)Nc1ccc(S(=O)(=O)Nc2nc3n(n2)C(c2ccccc2)CC(=O)N3)cc1 (stereo not drawn)
inactive: activity change, negative = inhibition [1] 4.99% | activity change, negative = inhibition [2] 2.5% | activity, negative = inhibition [3] 1.09% | Potency [4] > 20.6 µM

COc1ccc2c(c1OC)C(=O)N1c3ccccc3SC21 (stereo not drawn)
inactive: activity change, negative = inhibition [1] 2.44% | activity change, negative = inhibition [2] 6% | activity, negative = inhibition [3] -2.16% | Potency [4] > 20.6 µM

Cn1c[n+](C)cc1/C=N/O
inactive: activity change, negative = inhibition [1] 6.85% | activity change, negative = inhibition [2] 4.23% | activity, negative = inhibition [3] -2.71% | Potency [4] > 20.6 µM

CC(C)Cc1[nH]c(=O)c(C#N)c2c1CCCC2
inactive: activity change, negative = inhibition [1] 3.62% | activity change, negative = inhibition [2] 2.23% | activity, negative = inhibition [3] 8.54% | Potency [4] > 20.6 µM

COc1cc(C2C(C(=O)c3ccc(C)o3)=C(O)C(=O)N2c2cc(C)on2)cc(OC)c1OC (stereo not drawn)
inactive: activity change, negative = inhibition [1] 5.13% | activity change, negative = inhibition [2] -1.16% | activity, negative = inhibition [3] 2.07% | Potency [4] > 20.6 µM

CSC(=Nc1ccccc1)C1=C(O)COC1=O
inactive: activity change, negative = inhibition [1] 3.1% | activity change, negative = inhibition [2] 4.52% | activity, negative = inhibition [3] -5.43% | Potency [4] > 20.6 µM

Cc1cc(O)ccc1-c1cnc2ccccc2n1
inactive: activity change, negative = inhibition [1] 5.77% | activity change, negative = inhibition [2] -5.17% | activity, negative = inhibition [3] 21.5% | Potency [4] > 20.6 µM

COc1cccc(N2CCN(C(=O)c3ccc(=O)oc3)CC2C)c1 (stereo not drawn)
inactive: activity change, negative = inhibition [1] 26.8% | activity change, negative = inhibition [2] -28.2% | activity, negative = inhibition [3] -1.83% | Potency [4] > 20.6 µM

O=C(Nc1ccc(Cl)cn1)C1CCCN1S(=O)(=O)c1ccccc1 (stereo not drawn)
inactive: activity change, negative = inhibition [1] -9.31% | activity change, negative = inhibition [2] -4.11% | activity, negative = inhibition [3] -6.7% | Potency [4] > 20.6 µM

CCCCOC(=O)c1[nH]c(C)c(C(=O)OC)c1C
inactive: activity change, negative = inhibition [1] -3.13% | activity change, negative = inhibition [2] 8.05% | activity, negative = inhibition [3] -9.04% | Potency [4] > 20.6 µM

CCCCCOc1ccc(C(=O)NCC(=O)NCC(=O)OCC)cc1
inactive: activity change, negative = inhibition [1] -2.64% | activity change, negative = inhibition [2] -2.75% | activity, negative = inhibition [3] -0.468% | Potency [4] > 20.6 µM

CCOC(=O)C1=C(c2ccccc2)NC(SCC(=O)Nc2ccccc2C)=C(C#N)C1c1ccco1 (stereo not drawn)
inactive: activity change, negative = inhibition [1] -1.47% | activity change, negative = inhibition [2] -6.28% | activity, negative = inhibition [3] -9.31% | Potency [4] > 20.6 µM

CC1(C)Cc2c(C#N)c(N3CCOCC3)nc(Cc3ccccc3)c2CO1
inactive: activity change, negative = inhibition [1] -20.2% | activity change, negative = inhibition [2] -28.9% | activity, negative = inhibition [3] -7.6% | Potency [4] > 20.6 µM

COc1ccc(OC)c(C(O)c2coc3ccc(O)c(CN4CCOCC4)c23)c1 (stereo not drawn)
inactive: activity change, negative = inhibition [1] 0.618% | activity change, negative = inhibition [2] -10.4% | activity, negative = inhibition [3] -5.12% | Potency [4] > 20.6 µM

N#Cc1c(N2CCOCC2)nc(-c2ccco2)c2c1CCCC2
inactive: activity change, negative = inhibition [1] 2.51% | activity change, negative = inhibition [2] 4.52% | activity, negative = inhibition [3] 4.59% | Potency [4] > 20.6 µM

Cc1ccc2[nH]c(CCN(C)C)c(CC#N)c2c1
inactive: activity change, negative = inhibition [1] 12.9% | activity change, negative = inhibition [2] 8.6% | activity, negative = inhibition [3] 5.44% | Potency [4] > 20.6 µM

CC1(c2cnc(Nc3ccccc3)s2)CCC(=O)O1 (stereo not drawn)
inactive: activity change, negative = inhibition [1] -10.6% | activity change, negative = inhibition [2] -7.05% | activity, negative = inhibition [3] 22.3% | Potency [4] > 20.6 µM
